For 33 molecules, relative cell viability results are on record in the supplement of paper PMC9492666.

One assay relates to HCC1937. Kind of assay: relative cell viability, compound alone, vs DMSO (fraction of DMSO control); higher = less growth inhibition. Conditions: 72 h.
A further assay has as its system MDA-MB-231. The assay is described as above. The conditions noted are these: 72 h.

The structures appear in SMILES notation. Counter-ions that a name gives are not always drawn.
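Also: viability read out with the CCK-8 kit in 96-well plates, screening a set of 303 compounds acting on lipid metabolism targets.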

For the molecule `C[C@@H]1O[C@@H](O[C@H]2[C@H](Oc3cc(O)c4c(c3)O[C@H](c3ccc(O)cc3)CC4=O)O[C@H](CO)[C@@H](O)[C@@H]2O)[C@H](O)[C@H](O)[C@H]1O` [Naringin], the relative cell viability with HCC1937 was determined as 1.24; with MDA-MB-231, 0.892.

Take `Cc1nc(-c2nc(-c3ccc(OC(F)(F)F)cc3)no2)nn1Cc1cccc(N2CCC(S(C)(=O)=O)CC2)c1`: the relative cell viability turned out to be 0.93 with HCC1937 and 0.775 in the assay with MDA-MB-231.

In the case of `C=C1C[C@]2(O)O[C@@]3(CC2=C(C)C)[C@@H](C)CC[C@@H]13` [Isocurcumenol], the relative cell viability in the assay with HCC1937 was 0.933; with MDA-MB-231 it was 0.92.

On to `CC(C)[C@H]1CC[C@H](C(=O)N[C@H](Cc2ccccc2)C(=O)O)CC1` [Nateglinide], for which the figures for the relative cell viability in the assay on HCC1937 and in the assay on MDA-MB-231 were 0.682 and 0.869, respectively.

As to `O=C(Nc1ccc(C(O)(C(F)(F)F)C(F)(F)F)cc1)c1ccc(C(F)(F)F)cc1`, the relative cell viability in the assay on HCC1937 came to 0.54; in the assay with MDA-MB-231 it was 0.631.

`CCC(=O)O[C@]1(C(=O)CCl)[C@@H](C)C[C@H]2[C@@H]3C[C@H](F)C4=CC(=O)C=C[C@]4(C)[C@@]3(F)[C@@H](O)C[C@@]21C` [Halobetasol Propionate]: the relative cell viability with HCC1937 was found to be 1.12; in the assay with MDA-MB-231 it was 1.13.

On to `CC[C@H](C)C(=O)O[C@H]1C[C@@H](C)C=C2C=C[C@H](C)[C@H](CC[C@@H]3C[C@@H](O)CC(=O)O3)[C@H]21` [Lovastatin], for which the relative cell viability with HCC1937 is 1.13; in the assay with MDA-MB-231, 0.657.

Regarding `CCCCCCCCCCC#CC#CCCCCCCCCC(=O)O` [10,12-Tricosadiynoic acid], the values for the relative cell viability in the assay with HCC1937 and in the assay on MDA-MB-231 were 0.712 and 0.911, respectively.

Regarding `O=C(Nc1cccnn1)N1CCC(=Cc2cccc(Oc3ccc(C(F)(F)F)cn3)c2)CC1`, the relative cell viability worked out at 1.15 with HCC1937 and 0.987 in the assay with MDA-MB-231.

Consider `O=C(O)Cc1cccc(OCCCN(Cc2cccc(C(F)(F)F)c2Cl)CC(c2ccccc2)c2ccccc2)c1`, for which the relative cell viability with HCC1937 is 0.78; with MDA-MB-231, 1.11.

Regarding `Cc1coc2c1C(=O)C(=O)c1c-2ccc2c(C)cccc12` [Tanshinone I], the results for the relative cell viability with HCC1937 and in the assay with MDA-MB-231 were 0.287 and 0.51, respectively.

Consider `COc1cc(N2CCN(C)CC2)ccc1Nc1ncc2c(n1)N(C1CCC1)C(=O)N(c1c(C)cccc1C)C2`, for which the relative cell viability with HCC1937 amounted to 0.817; with MDA-MB-231, 0.767.

As to `CCCc1cc(-c2nc(-c3ccc(C)cc3)cs2)ccn1` [Fatostatin], the relative cell viability in the assay on HCC1937 stood at 0.733; with MDA-MB-231 it was 0.745.

As for `COP(=O)(OC)OC(c1ccc(Cl)cc1)P(=O)(OC)OC` (stereo unspecified) [Mifobate], the relative cell viability in the assay on HCC1937 amounted to 1.18; in the assay on MDA-MB-231 it was 1.2.

On to `O=C(O)c1cc2c(Cl)c(N3CCN(S(=O)(=O)c4c(Cl)cccc4Cl)CC3)ccc2o1` [Vonafexor], for which the relative cell viability in the assay with HCC1937 and with MDA-MB-231 was 1.16 in each case.

Regarding `CC1(C)C[C@H]2C3=CC[C@@H]4[C@@]5(C)CC[C@H](O)[C@@](C)(CO)[C@@H]5CC[C@@]4(C)[C@]3(C)C[C@H](O)[C@@]2(CO)[C@@H](O)[C@@H]1O` [Gymnemagenin], the relative cell viability in the assay with HCC1937 was found to be 1.13; in the assay with MDA-MB-231, 1.04.

With `COc1cc(N(C)C)cc(CN(C)CCc2ccc([N+](=O)[O-])cc2)c1O` [CDC25 Phosphatase Inhibitor I], the relative cell viability in the assay on HCC1937 was determined as 0.966; with MDA-MB-231, 0.976.

In the case of `CC[C@@H]1/C=C(\C)C[C@H](C)C[C@H](OC)[C@H]2O[C@@](O)(C(=O)C(=O)N3CCCC[C@H]3C(=O)O[C@H](/C(C)=C/[C@@H]3CC[C@@H](O)[C@H](OC)C3)[C@H](C)[C@@H](O)CC1=O)[C@H](C)C[C@@H]2OC` [Ascomycin], the relative cell viability in the assay with HCC1937 turned out to be 0.185; in the assay with MDA-MB-231 it was 0.236.

In the case of `CC(C)OC(=O)CCC/C=C\C[C@@H]1[C@@H](CC[C@@H](O)CCc2ccccc2)[C@H](O)C[C@@H]1O` [Latanoprost], the results for the relative cell viability in the assay with HCC1937 and in the assay on MDA-MB-231 were 1.43 and 0.88, respectively.

Regarding `COC(=O)c1cc(Cl)c(O)c(S(=O)(=O)Nc2cc(-c3ccccc3)c(F)cc2F)c1`, the relative cell viability in the assay with HCC1937 stood at 0.737; in the assay with MDA-MB-231, 0.833.

Consider `CCN(CC)CCN(Cc1ccc(-c2ccc(C(F)(F)F)cc2)cc1)C(=O)Cn1c(SCc2ccc(F)cc2)nc(=O)c2c1CCC2` [Darapladib], for which the relative cell viability in the assay with HCC1937 was determined as 0.0924; in the assay on MDA-MB-231, 0.22.

For the molecule `O=C(O)Cn1nnc(-c2cc(N3CCC(Oc4cc(F)ccc4Br)CC3)no2)n1`, the relative cell viability in the assay with HCC1937 is 0.842; in the assay with MDA-MB-231 it was 0.882.

Consider `CSc1ccc(C(=O)/C=C/c2cc(C)c(OC(C)(C)C(=O)O)c(C)c2)cc1` [Elafibranor], for which the relative cell viability worked out at 1.57 in the assay on HCC1937 and 1.06 in the assay with MDA-MB-231.

On to `COc1cc([C@@H]2Oc3c(O)cc([C@H]4Oc5cc(O)cc(O)c5C(=O)[C@@H]4O)cc3[C@H]2CO)ccc1O` [Silychristin], for which the relative cell viability with HCC1937 is 1.04; in the assay with MDA-MB-231, 1.02.

On to `O=c1oc2ccccc2cc1O` [3-Hydroxycoumarin], for which the relative cell viability in the assay with HCC1937 came out at 1.02; with MDA-MB-231 it was 1.05.

`C[C@H]1N=C(N(C)C)N=C(N)N1` [Imeglimin hydrochloride]: the relative cell viability came out at 0.912 in the assay on HCC1937 and 0.838 with MDA-MB-231.

Consider `O=C(O)CN(CC(=O)O)c1ccccc1OCCOc1ccccc1N(CC(=O)O)CC(=O)O`, for which the relative cell viability in the assay on HCC1937 turned out to be 0.633; in the assay on MDA-MB-231, 0.899.

Turning to `CC(C)c1onc(-c2c(Cl)cccc2Cl)c1COc1ccc(/C=C/c2cccc(C(=O)O)c2)c(Cl)c1`, the relative cell viability in the assay on HCC1937 amounted to 1.03; with MDA-MB-231, 0.968.

For the molecule `Nc1cccc(S(=O)(=O)N2CCCN(S(=O)(=O)c3ccc4c(c3)OCCO4)CC2)c1`, the relative cell viability in the assay with HCC1937 is 0.881; in the assay on MDA-MB-231, 1.01.

With `O=C(ON1C(=O)CCC1=O)N1CCN(C(c2ccc(Cl)cc2)c2ccc(Cl)cc2)CC1` [Cravatt Reagent], the relative cell viability came to 1.26 in the assay on HCC1937 and 0.975 with MDA-MB-231.

As for `CC(=O)c1c(C)cc2cccc(O)c2c1O` [Nepodin], the relative cell viability stood at 0.75 in the assay on HCC1937 and 0.797 in the assay on MDA-MB-231.

Regarding `OC[C@H]1O[C@@H](Oc2cc(O)cc(/C=C/c3ccc(O)cc3)c2)[C@H](O)[C@@H](O)[C@@H]1O` [Polydatin], the relative cell viability in the assay on HCC1937 turned out to be 1.07; with MDA-MB-231, 0.871.

For the molecule `COc1ccc2c(=O)c(-c3ccccc3)coc2c1` [7-Methoxyisoflavone], the relative cell viability in the assay with HCC1937 is 0.594; in the assay on MDA-MB-231, 0.859.
